# How the values were obtained:
# [1] = molecular target: Serine/threonine-protein kinase MARK2 (Homo sapiens) (UniProt Q7KZI7); conditions: at 1 µM
# [2] = molecular target: PAS domain-containing serine/threonine-protein kinase (Homo sapiens) (UniProt Q96RG2); conditions: at 0.1 µM
# [3] = molecular target: PAS domain-containing serine/threonine-protein kinase (Homo sapiens) (UniProt Q96RG2); conditions: at 1 µM
# [4] = molecular target: Phosphorylase b kinase gamma catalytic chain, skeletal muscle/heart isoform (Homo sapiens) (UniProt Q16816); conditions: at 0.1 µM
# Phosphorylase b kinase gamma catalytic chain, skeletal muscle/heart isoform (Homo sapiens), sequence (Q16816 whole entry, looked up, canonical isoform): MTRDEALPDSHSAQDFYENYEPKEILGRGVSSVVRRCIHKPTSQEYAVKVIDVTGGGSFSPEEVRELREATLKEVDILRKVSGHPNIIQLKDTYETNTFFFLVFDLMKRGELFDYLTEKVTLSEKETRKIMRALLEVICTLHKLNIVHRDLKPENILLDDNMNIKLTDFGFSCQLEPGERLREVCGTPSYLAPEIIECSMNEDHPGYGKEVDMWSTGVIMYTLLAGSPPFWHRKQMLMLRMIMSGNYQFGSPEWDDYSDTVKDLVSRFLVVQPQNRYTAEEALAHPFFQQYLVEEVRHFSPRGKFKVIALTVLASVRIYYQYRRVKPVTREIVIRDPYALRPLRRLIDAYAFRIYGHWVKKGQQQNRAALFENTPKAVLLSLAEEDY
# [5] = molecular target: Phosphorylase b kinase gamma catalytic chain, skeletal muscle/heart isoform (Homo sapiens) (UniProt Q16816); conditions: at 1 µM
# [6] = molecular target: T1, Phosphorylase b kinase gamma catalytic chain, liver/testis isoform (Homo sapiens) (UniProt P15735); conditions: at 0.1 µM
# T1 sequence (whole entry): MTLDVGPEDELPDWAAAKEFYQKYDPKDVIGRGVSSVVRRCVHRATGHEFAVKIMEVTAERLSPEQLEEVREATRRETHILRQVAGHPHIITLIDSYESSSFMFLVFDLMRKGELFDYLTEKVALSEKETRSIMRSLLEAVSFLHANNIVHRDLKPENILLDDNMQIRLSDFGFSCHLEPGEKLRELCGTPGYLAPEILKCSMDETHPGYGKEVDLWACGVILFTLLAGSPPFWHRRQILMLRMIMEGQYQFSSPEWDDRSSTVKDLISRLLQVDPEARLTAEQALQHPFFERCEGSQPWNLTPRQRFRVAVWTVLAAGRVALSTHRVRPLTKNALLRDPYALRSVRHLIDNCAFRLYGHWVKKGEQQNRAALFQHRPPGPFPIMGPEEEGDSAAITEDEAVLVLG
# [7] = molecular target: T1, Phosphorylase b kinase gamma catalytic chain, liver/testis isoform (Homo sapiens); conditions: at 1 µM
# [8] = molecular target: Serine/threonine-protein kinase pim-1 (Homo sapiens) (UniProt P11309); conditions: at 0.1 µM
# Serine/threonine-protein kinase pim-1 (Homo sapiens), sequence (P11309 whole entry, looked up): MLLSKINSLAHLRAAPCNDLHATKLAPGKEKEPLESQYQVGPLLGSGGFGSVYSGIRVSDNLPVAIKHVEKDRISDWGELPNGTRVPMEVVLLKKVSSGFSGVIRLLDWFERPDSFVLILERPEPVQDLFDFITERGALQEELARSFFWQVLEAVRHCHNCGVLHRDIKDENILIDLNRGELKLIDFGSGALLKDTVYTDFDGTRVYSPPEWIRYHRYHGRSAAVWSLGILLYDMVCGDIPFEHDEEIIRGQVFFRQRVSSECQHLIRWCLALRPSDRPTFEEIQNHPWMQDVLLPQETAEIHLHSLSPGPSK
# [9] = molecular target: Serine/threonine-protein kinase pim-1 (Homo sapiens) (UniProt P11309); conditions: at 1 µM
# [10] = molecular target: Serine/threonine-protein kinase pim-2 (Homo sapiens) (UniProt Q9P1W9); conditions: at 0.1 µM;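 further: reported value is the mean percent inhibition of PIM2, measured in the GSK PKIS kinase inhibitor set screen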
# Serine/threonine-protein kinase pim-2 (Homo sapiens), sequence (Q9P1W9 whole entry, looked up): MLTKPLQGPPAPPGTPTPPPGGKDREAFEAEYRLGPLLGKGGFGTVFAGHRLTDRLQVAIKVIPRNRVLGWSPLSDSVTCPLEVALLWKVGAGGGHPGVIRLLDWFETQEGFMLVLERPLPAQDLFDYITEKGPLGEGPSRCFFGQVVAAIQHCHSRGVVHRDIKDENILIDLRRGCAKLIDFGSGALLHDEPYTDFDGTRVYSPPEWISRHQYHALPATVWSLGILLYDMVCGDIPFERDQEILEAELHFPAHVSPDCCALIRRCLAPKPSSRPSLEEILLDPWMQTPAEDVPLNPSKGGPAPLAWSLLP
# Serine/threonine-protein kinase MARK2 (Homo sapiens), sequence (Q7KZI7 whole entry, the tested form may be a part): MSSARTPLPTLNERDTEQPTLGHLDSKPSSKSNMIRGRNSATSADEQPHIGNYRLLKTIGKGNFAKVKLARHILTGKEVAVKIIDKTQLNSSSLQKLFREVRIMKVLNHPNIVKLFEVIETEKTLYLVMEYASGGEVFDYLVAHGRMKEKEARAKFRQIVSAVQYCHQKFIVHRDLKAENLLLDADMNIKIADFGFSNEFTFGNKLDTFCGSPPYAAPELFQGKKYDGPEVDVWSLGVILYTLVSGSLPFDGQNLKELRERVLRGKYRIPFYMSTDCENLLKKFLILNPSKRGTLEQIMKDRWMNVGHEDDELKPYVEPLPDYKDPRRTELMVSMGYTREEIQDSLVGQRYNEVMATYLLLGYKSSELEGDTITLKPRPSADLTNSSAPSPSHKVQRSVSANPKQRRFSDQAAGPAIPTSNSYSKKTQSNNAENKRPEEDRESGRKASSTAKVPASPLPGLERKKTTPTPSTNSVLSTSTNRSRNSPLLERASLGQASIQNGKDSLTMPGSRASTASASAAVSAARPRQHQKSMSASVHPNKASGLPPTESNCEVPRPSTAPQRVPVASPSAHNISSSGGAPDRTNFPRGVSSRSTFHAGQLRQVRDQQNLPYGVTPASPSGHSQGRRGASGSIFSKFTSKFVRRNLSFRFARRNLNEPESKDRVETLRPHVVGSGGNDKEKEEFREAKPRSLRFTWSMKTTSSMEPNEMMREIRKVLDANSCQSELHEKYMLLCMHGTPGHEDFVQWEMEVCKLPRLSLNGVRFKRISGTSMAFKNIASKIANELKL
# PAS domain-containing serine/threonine-protein kinase (Homo sapiens), sequence (Q96RG2 whole entry, the tested form may be a part, canonical isoform): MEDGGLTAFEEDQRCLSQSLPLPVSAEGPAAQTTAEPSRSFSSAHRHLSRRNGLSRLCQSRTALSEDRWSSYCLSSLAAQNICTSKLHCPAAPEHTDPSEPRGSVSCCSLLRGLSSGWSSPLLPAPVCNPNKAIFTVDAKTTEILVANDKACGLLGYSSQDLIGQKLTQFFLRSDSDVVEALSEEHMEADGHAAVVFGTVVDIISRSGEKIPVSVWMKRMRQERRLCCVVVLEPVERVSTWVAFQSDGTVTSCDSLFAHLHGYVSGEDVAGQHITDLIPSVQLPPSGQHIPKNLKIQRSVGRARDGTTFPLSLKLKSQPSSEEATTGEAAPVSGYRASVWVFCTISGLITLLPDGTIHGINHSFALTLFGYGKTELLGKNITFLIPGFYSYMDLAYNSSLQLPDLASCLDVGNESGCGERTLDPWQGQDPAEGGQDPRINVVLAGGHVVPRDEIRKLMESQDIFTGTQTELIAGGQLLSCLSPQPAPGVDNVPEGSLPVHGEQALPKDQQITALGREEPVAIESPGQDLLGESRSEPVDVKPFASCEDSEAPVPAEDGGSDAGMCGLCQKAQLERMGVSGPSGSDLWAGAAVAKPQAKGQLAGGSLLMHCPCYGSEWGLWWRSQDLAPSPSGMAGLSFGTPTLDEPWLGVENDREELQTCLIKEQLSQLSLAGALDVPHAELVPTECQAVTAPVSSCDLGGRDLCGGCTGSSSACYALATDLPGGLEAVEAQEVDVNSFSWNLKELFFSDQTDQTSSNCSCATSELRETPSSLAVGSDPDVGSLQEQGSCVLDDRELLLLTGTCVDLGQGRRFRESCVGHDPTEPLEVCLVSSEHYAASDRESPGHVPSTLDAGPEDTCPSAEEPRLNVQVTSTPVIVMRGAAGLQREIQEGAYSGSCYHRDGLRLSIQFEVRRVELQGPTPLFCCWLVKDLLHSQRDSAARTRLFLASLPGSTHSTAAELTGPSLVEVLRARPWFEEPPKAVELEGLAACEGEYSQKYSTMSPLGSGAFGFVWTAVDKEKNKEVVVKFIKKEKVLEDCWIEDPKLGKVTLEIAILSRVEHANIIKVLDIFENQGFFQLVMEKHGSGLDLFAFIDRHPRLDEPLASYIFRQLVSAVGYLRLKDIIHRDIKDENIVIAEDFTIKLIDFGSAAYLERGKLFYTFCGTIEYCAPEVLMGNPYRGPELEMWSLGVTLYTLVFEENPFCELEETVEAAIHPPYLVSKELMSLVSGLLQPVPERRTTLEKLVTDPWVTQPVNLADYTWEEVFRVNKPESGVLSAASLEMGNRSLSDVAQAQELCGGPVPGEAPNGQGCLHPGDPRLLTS
SMILES,inhibition [1] [%],inhibition [2] [%],inhibition [3] [%],inhibition [4] [%],inhibition [5] [%],inhibition [6] [%],inhibition [7] [%],inhibition [8] [%],inhibition [9] [%],inhibition [10] [%]
NS(=O)(=O)c1cccc(-c2cc3ccncc3cc2OCc2ccccc2)c1,4.78,0.61,-0.76,4.05,7.24,4.91,3.55,1.01,0.91,0.27
N#Cc1cccc(Nc2nccc(-c3cnn4ncccc34)n2)c1,9.5,0.25,0.01,15.8,58.3,7.04,22.2,1.44,12.4,0.59
NS(=O)(=O)c1ccc(-c2cc3ccncc3cc2OCc2ccccc2)cc1,-0.56,-0.27,0.09,3.43,8.39,5.17,5.11,0.14,0.86,-0.34
COc1cc(Nc2nccc(-c3cnn4ncccc34)n2)cc(OC)c1,20,0.79,-0.31,7.9,39.2,2.69,15.6,1.41,6.3,1.22
Cc1cc(O)cc(C)c1/C=C/c1cncc(C(=O)N(C)C)c1,1.77,0.83,-0.85,3.09,2.61,2.55,0.54,1.21,2.17,0.03
NC(=O)c1cccc(Nc2nccc(Nc3cccc(F)c3)n2)c1,3.47,1.27,0.17,-0.51,3.35,1.29,0.54,-0.04,-0.4,-0.05
ON=C1CCc2cc(-c3nc(C4CCNCC4)[nH]c3-c3ccncc3)ccc21,2.57,0.03,-0.46,0,1.5,0.29,-2.23,1,0.9,0.25
Cc1ccc(NC(=O)CC2CC2)cc1-c1ccc(C(=O)NCC2CC2)cc1,0.03,-0.28,0.77,3.12,5.93,4.45,4.9,1.51,0.73,-0.33
CN(C)CCCn1c(-c2nonc2N)nc2cnccc21,2.24,-0.11,-0.83,2.33,2.88,4.54,2.43,2.81,18.9,-0.04
O=C1Nc2ccccc2/C1=C/Nc1ccc2[nH]c(=O)[nH]c2c1,13.4,12.4,64.1,10.5,42.6,7.44,21.4,-0.21,2.44,0.27
CN(C)C(=O)O[C@H]1CN[C@H](C#Cc2cc3ncnc(Nc4ccc(OCc5cccc(F)c5)c(Cl)c4)c3s2)C1,1.09,0.16,-0.64,2.62,2.71,2.94,-0.02,-0.09,0.1,0.57
Cc1ccc2c(-c3ccnc(Nc4ccc5c(c4)OCCO5)n3)c(-c3ccc(C(F)(F)F)cc3)nn2n1,2.02,1.16,1.48,3.21,1.99,1.58,1.14,-0.32,0.3,0.44
CC(C)c1ccc2c(c1)NC(=O)/C2=N/Nc1ccc(S(N)(=O)=O)cc1,-0.8,1.25,0.24,-0.83,1.14,0.03,0.32,0.27,-0.22,-0.21
C[C@@H](Oc1cc(-n2cnc3ccc(OCC4CCN(C)CC4)cc32)sc1C(N)=O)c1ccccc1C(F)(F)F,43.4,1.41,2.84,1.57,7.24,-1.2,10.8,18.7,68.4,0.26
CCCN1CCCC(c2ccc(Nc3nc(Nc4cc(F)ccc4C(N)=O)c4cc[nH]c4n3)c(OC)c2)C1 (stereo not given),40,-0.3,8.59,51.2,77.8,26.9,67.6,11.7,50.8,0.9
Cc1nc(-c2ccccc2)n2nc(NCCCN3CCOCC3)ncc12,0.71,0.65,-0.06,0.52,4.26,3.22,3.98,-0.82,0.37,0.19
